dFosB act-1 = activators of mouse delta FosB homodimer; actives 0.99% (n = 340,000); activation, % at 25 µM; purified delta FosB, TAMRA-CDK5 oligo fluorescence polarization; percent of positive-control signal above neutral wells;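 active means mean activation above about 17%, with every replicate also reaching it, limit read from the data, passing the limit was not always enough; inconclusive means only one of the two conditions met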
EBNA-1 inhibitor = blocks EBNA-1 binding to DNA. EBNA-1 DNA binding, fluorescence polarization. actives 0.34% (n = 300,000). inhibition, % at 14.8 µM; in the data active means inhibition above about 28%
ZTA counter = counter-screen for EBNA-1 inhibitors: inhibitors of Epstein-Barr virus ZTA. inhibition, % at 11 µM. P03206. ZTA-DNA binding, fluorescence polarization. actives 0.15% (n = 320,000); in the data active means inhibition above about 33%
Target sequence (P03206 whole entry, looked up): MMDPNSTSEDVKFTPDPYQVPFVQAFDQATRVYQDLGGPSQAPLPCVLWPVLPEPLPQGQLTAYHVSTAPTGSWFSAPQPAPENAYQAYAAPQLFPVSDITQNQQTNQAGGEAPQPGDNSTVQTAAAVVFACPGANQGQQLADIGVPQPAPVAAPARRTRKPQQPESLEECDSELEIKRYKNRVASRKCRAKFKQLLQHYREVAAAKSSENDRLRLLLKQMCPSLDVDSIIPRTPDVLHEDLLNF
TPT1 inh = C. albicans TPT1 enzyme inhibition | recombinant caTPT1, FP RNA substrate dephosphorylation | inhibition, % at 5 µM | actives 0.81% (n = 300,000);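 active means inhibition above the mean of all tested compounds plus 3 SD, set per screening campaign, cut at about 24% in these data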;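 further: plate controls were DMSO alone for no effect and ferristatin control at 100 nM for full effect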
Rpn11 inh = blocks the human proteasome subunit Rpn11; O00487; human 26S proteasome, Ub4-pepOG fluorescence polarization; 20S core pre-blocked with epoxomicin; inhibition, % at 20 µM; actives 0.59% (n = 360,000);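 active means inhibition at 20 µM, scaled to each plate's controls, above about 33%, limit read from the data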
Target sequence (O00487 whole entry, looked up): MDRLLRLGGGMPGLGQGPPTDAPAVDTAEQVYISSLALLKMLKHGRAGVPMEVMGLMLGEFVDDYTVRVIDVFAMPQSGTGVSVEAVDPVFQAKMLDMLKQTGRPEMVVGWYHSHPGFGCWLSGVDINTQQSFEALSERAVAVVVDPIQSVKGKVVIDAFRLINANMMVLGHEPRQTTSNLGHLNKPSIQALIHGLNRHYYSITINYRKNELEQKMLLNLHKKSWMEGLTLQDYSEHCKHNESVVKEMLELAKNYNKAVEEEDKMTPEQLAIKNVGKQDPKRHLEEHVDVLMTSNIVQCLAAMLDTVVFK
NR3A LBD binder = modulates the human NR3A ligand-binding domain | NR3A LBD differential scanning fluorimetry, Tm shift; 0% = protein alone, 100% = glycine-bound protein | Tm shift relative to glycine control, % at 25 µM | actives 2.5% (n = 340,000);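 active means melting temperature shift of at least 10% of the positive control shift, at one fixed dose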
dFosB act-2 = enhances mouse delta FosB homodimer binding to DNA. shares compounds with dFosB act-1. 2,400 tested, under 10 active. purified delta FosB, TAMRA-CDK5 oligo fluorescence polarization; normalised: neutral wells 0, positive control 100. activation, % at 24.9 µM. AID 588690;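 active means highest replicate activation at or above 34% and every replicate reaching that threshold; inconclusive means meets only one of the two criteria; inactive means meets neither criterion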;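 further: higher polarization means more probe DNA bound by delta FosB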
* hit, by the source's call; ? = inconclusive; · = no result shown. Hits are enriched below; roughly 4.5% of the tested compounds scored in any of these assays.

SMILES	dFosB act-1	EBNA-1 inhibitor	ZTA counter	TPT1 inh	Rpn11 inh	NR3A LBD binder	dFosB act-2
Cc1cc(C)cc(N(CC(=O)NCc2ccco2)C(=O)c2snc(C(N)=O)c2N)c1	6.3	-2.9	-2.1	3.0	-1.6	2.2	·
COc1ccc(C(=O)COC(=O)c2cnc(C)cn2)cc1OC	-3.2	·	4.0	·	4.1	-0.3	·
COc1ccccc1-n1c(SCC(=O)Nc2ccccc2C)nc(O)cc1=O	-4.5	1.6	-6.5	1.2	22.8	1.5	·
COc1ccccc1NC(=O)c1oc2ccccc2c1NC(=O)C1CC1	23.7*	2.4	4.1	0.4	-2.2	0.5	-0.1
CCN1/C(=C2\OC(=S)N(C)C2=O)Sc2ccccc21	1.8	-0.7	12.5	4.6	-6.9	0.7	·
CCOC(=O)c1c(NC(=O)C(NCCN(C)C)c2ccccc2)sc2c1CCCC2 (stereo unspecified)	34.1*	1.7	17.1	-0.9	-14.2	-5.6	?
CN1CN=C(NS(=O)(=O)c2ccc([N+](=O)[O-])cc2)NC1	3.4	1.4	-3.8	-3.7	0.9	1.1	·
CCN(c1ccccc1)S(=O)(=O)c1cccc(C(=O)NCC(c2ccc(F)cc2)N2CCOCC2)c1 (stereo unspecified)	-6.7	·	·	·	3.5	-0.9	·
N#CC1(NC(=O)COc2ccc(C(N)=O)cc2)CCCC1	-1.4	·	·	·	1.8	2.5	·
CCc1ccccc1NC(=O)CCc1nc(-c2ccc(C)cc2)no1	20.5*	22.0	0.8	5.2	0.9	-0.6	7.6
Cc1[nH]nc2nc(SCC(=O)NCCC3=CCCCC3)n(-c3ccc(Br)cc3)c(=N)c12	65.9*	-1.6	-11.8	-2.3	9.1	1.3	8.1
CCN(CC)CCNC(=O)c1c(O)c2cc(OC)c(OC)cc2[nH]c1=O	24.0*	-2.6	-23.6	0.5	-5.6	-1.3	9.9
CCOc1ccc(CCNC(=O)Cn2c(-c3nonc3N)nc3ccccc32)cc1OCC	23.7*	14.3	-2.5	0.3	10.7	2.1	-0.8
CC[C@@H](C)[C@H](NC(=O)Cc1c(C)c2c(cc(C)c3c(C)c(C)oc32)oc1=O)C(=O)O	9.6	·	·	·	-2.2	-0.8	·
O=C(Nc1cccc2ccccc12)NC1CCS(=O)(=O)C1 (stereo unspecified)	-4.0	1.9	3.2	-6.6	-0.2	-4.1	·
COc1ccc(-c2[nH]ncc2-c2ccc(Cl)cc2)c(O)c1	-4.3	-10.7	-12.3	-0.8	-10.5	1.4	·
O=C(NCCN1CCCC1)c1ccc(Cn2c(=S)[nH]c3cc4c(cc3c2=O)OCO4)cc1	24.7*	2.0	-21.5	-3.5	18.7	-1.3	-1.9
Cc1ccc2nc(SCC(=O)N3CCC(C)CC3)nc(=O)n2c1	0.7	-2.5	3.9	3.7	0.0	-0.6	·
N#CCC(=O)c1sccc1-n1cccc1	-2.2	-11.8	-11.7	7.9	16.4	-0.7	·
CC(C)(C)OC(=O)N1CCC(c2c(C(=O)NCC3CCN(C4CCCC4)C3)cnn2-c2ccccc2Cl)CC1 (stereo unspecified)	-1.9	-10.2	1.1	1.8	2.3	-0.1	·
CCN1C(=O)[C@H]2[C@@H](c3ccc(Cl)cc3)N3C(=O)CN(CC4CC4)C(=O)[C@@]3(C)[C@H]2C1=O	-1.6	9.5	10.6	-0.1	-3.8	3.4	·
COc1cc2nc(CN3CCN(S(=O)(=O)c4ccccc4C(F)(F)F)CC3)[nH]c(=O)c2cc1OC	0.0	·	·	·	5.1	3.3	·
COc1ccc(-c2nnn(CC(=O)Nc3sc4c(c3C#N)CCCC4)n2)cc1	26.5*	-4.8	-3.8	-3.2	1.6	9.1	1.3
Cc1ccsc1C(=O)N1CCC(N2CCC(C(=O)NCC3CCCO3)CC2)CC1 (stereo unspecified)	34.9*	-3.5	-0.3	3.5	5.1	-2.3	-0.5
CCc1ccccc1NC(=O)Cn1nnc(C(=O)NCc2cccs2)c1N	39.8*	2.6	-25.2	-2.2	-0.5	-5.2	-0.5
SMILES	dFosB act-1	EBNA-1 inhibitor	ZTA counter	TPT1 inh	Rpn11 inh	NR3A LBD binder	dFosB act-2
CCc1cc2ccc(C)c(C)c2nc1SCC(=O)NNC(=O)c1ccco1	27.6*	8.0	-0.8	-0.8	-2.8	-3.4	1.2
COc1cc(C=C2Cc3ccccc3C2=O)cc(OC)c1OC	·	·	·	·	8.6	·	·
O=C(NCCC1CCCCN1S(=O)(=O)c1ccc(Cl)cc1)C(=O)NCCN1CCOCC1 (stereo unspecified)	1.5	-0.6	9.2	-1.3	1.1	-0.5	·
NS(=O)(=O)OCCCc1ccc(C(F)(F)F)cc1	7.7	-0.3	3.1	-2.8	-2.5	-1.9	·
O=C(Cc1csc(Nc2nc(=S)[nH]c3ccccc23)n1)NCc1ccccc1Cl	49.1*	13.3	-2.7	-2.2	4.2	0.7	7.3
Cc1ccc(CNC(=O)CCCn2c(=O)c3ccccc3n(CC(=O)NC3CCCC3)c2=O)cc1	27.0*	8.9	-1.8	-2.0	-1.0	-0.3	-2.5
COc1cc2[nH]c(=O)n(Cc3ccc(C(=O)NCCCN4CCN(C)CC4)cc3)c(=O)c2cc1OC	32.3*	-2.1	-17.4	-1.7	-2.2	0.5	-1.4
CC1CCCC(C)N1C(=O)CSc1nnc(COc2ccccc2)n1-c1ccccc1 (stereo unspecified)	0.8	7.8	-5.5	-3.7	0.1	0.0	·
C/C(=N\Nc1cccc(C(=O)O)c1)c1cc2ccccc2o1	-0.4	-3.2	-2.2	3.5	1.5	-2.0	·
CC(=O)c1ccc(NC(=O)Cn2cnc(S(=O)(=O)N3CCC(C)CC3)c2)cc1	35.2*	-5.3	-26.2	1.9	8.7	0.8	-2.1
COc1ccc(-c2cc(-c3cccs3)c(C#N)c(SCC(=O)NCc3ccccc3OC)n2)cc1	23.0*	-1.1	-0.3	-4.9	2.2	0.1	2.7
CC(C)C[C@@H](CN1CCCC1CN1C(=S)NC[C@@H]1Cc1ccc(O)cc1)N1C[C@H](Cc2ccc(O)cc2)N(CC2CCCCC2)C1=S (stereo partly specified)	36.5*	·	·	·	7.2	33.2*	6.8
O=C(Cc1ccsc1)NNC(=O)c1ccccc1Cl	-2.0	-14.2	-13.0	-1.4	-1.4	·	·
Cc1nc(NC2=NCN(Cc3cccnc3)CN2)nc2ccccc12	6.4	·	·	·	-5.0	3.6	·
O=C(NCc1ccc2c(c1)OCO2)c1nnc(Cc2ccc(Cl)cc2)o1	26.9*	3.5	-5.8	0.0	2.3	-0.6	2.6
O=C(N/N=C/c1sc(N2CCOCC2)nc1-c1ccccc1)c1ccc(O)cc1	-20.0	-12.1	-8.0	-0.7	-1.8	-5.1	·
